In the library only some 11% were active in any assay of this set; here they are far more common.
Sm TGR inh – qHTS Assay for the Inhibitors of Schistosoma Mansoni Peroxiredoxins. 360,000 tested, 3% active. purified TGR, DTNB reduction, TNB absorbance 405 nm. Schistosoma mansoni thioredoxin glutathione reductase (TGR), Q962Y6. Potency, µM (highest dose often 114 µM), for inactives: at the highest dose activity change, negative = inhibition, usual class: inhibitors. AID 485364, 2010; note: % is set by controls: 0 for no effect and ±100 for the full control effect; nearly all actives have a fitted effect of over 60% in size
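Kinetic colorimetric format: TGR-catalysed, NADPH-driven DTNB reduction monitored via TNB absorbance. Enzyme dispensed at 20 nM; compound exposure 15 min at room temperature before reaction start.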
Pf growth 96h – Primary qHTS for delayed death inhibitors of the malarial parasite plastid, 96 hour incubation; P. falciparum luciferase reporter growth, 96 h; Potency, µM (series often up to 28.7 µM), for inactives: at the highest dose activity change, negative = inhibition, most hits filed as inhibitors; 320,000 tested, 6.9% active; note: % is set by controls: 0 for no effect and ±100 for the full control effect
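Luminescence readout: decreased luciferase signal marks inhibited growth of reporter-expressing P. falciparum in infected red cells (2% hematocrit, 0.05% parasitemia final), exposed to compound two generations (96 h, 37 C, 5% CO2).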
Pf growth 48h – Primary qHTS for delayed death inhibitors of the malarial parasite plastid, 48 hour incubation | P. falciparum luciferase growth in erythrocytes, 48 h | Potency, µM (series often up to 28.7 µM), for inactives: at the top dose activity change, negative = inhibition, actives largely listed as inhibitors | 310,000 tested, 5.9% active | AID 504832, 2011; note: % is set by controls: 0 for no effect and ±100 for the full control effect
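Read-out is firefly luciferase luminescence from an integrated reporter in P. falciparum, so falling signal marks reduced parasite growth. Infected erythrocytes were at 2% hematocrit and 0.1% parasitemia (final) in Albumax-supplemented RPMI 1640.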
NS1 inh – qHTS Assay for Inhibitors of Influenza NS1 Protein Function. Potency, µM (doses to about 46.1 µM), inactives show at the top dose activity, positive = more growth. 270,000 tested, 0.4% active; calls by dose curve; note: actives are rising curves; nearly all actives have a fitted effect of over 50% in size
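Compounds were scored for reversing the slow growth caused by influenza A NS1 in S. cerevisiae, measured by optical density at 600 nm. Assay medium contained 2% galactose at pH 6.0; NS1-free yeast of the same strain were the positive control.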
AMA1 RON2 block – qHTS for Inhibitors of AMA1-RON; Towards Development of Antimalarial Drug Lead: Primary Screen. Plasmodium falciparum AMA1 (3D7) - RON2 peptide interaction. AID 720542, 2013. 360,000 tested, 0.2% active. AlphaScreen AMA1-biotinylated RON2 peptide binding. Potency, µM (top dose mostly 58.2 µM), for inactives: at the top dose activity change, negative = inhibition, most hits filed as inhibitors;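 note: 0% = vehicle wells and -100% = peptide control; nearly all actives have a fitted effect of over 45% in size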
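AMA1 (3D7) with his tag at 25 nM final met compounds first, then biotinylated RON2 peptide at 25 nM; detection used donor plus acceptor beads, 10 µg/mL apiece, read by AlphaScreen after 30 min at room temperature.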
* = called active by the depositor; ? = inconclusive; . = no result given; [ ] = another dose, or the depositor's remark. Unless noted, calls come from the whole dose curve; as a rule, active = well fitted curve in the direction sought with a large enough effect; inconclusive = small, poorly fitted or top-dose-only effect, or another doubt; inactive = no such curve, though single readings can be large; an effect the other way counts as inactive or inconclusive. Potency is the fitted concentration of half-maximal effect.

SMILES | Sm TGR inh | Pf growth 96h | Pf growth 48h | NS1 inh | AMA1 RON2 block
CC(=O)N1CCSc2ccc(S(=O)(=O)NCc3ccc(F)cc3)cc21 | 6% | -8% | -2% | 4% | -8%
C=CCn1c(SCC(=O)N2CCCCC2)nc(O)cc1=O | 0% | 37% | . | 10% | -3%
O=C(c1ccc(CS(=O)(=O)c2ccc(Br)cc2)o1)N1CCOCC1 | 45µM* | ? | . | -5% | 8%
COC(=O)c1cc(NC(=O)CC2SC(=Nc3ccccc3)N(CCc3c[nH]c4ccccc34)C2=O)cc(C(=O)OC)c1 (stereo not given) | -3% | 1.7µM* | 13µM* | 29% | -7%
O=C1c2cccc3c([N+](=O)[O-])ccc(c23)C(=O)N1Cc1cccnc1 | 25µM* | 5% | ? | . | -9%
CCOc1ccc(C2C(C(=O)/C=C/c3ccco3)=C(O)C(=O)N2CCN2CCOCC2)cc1OC (stereo not given) | 5µM* | 8% | 10% | . | 10%
Cc1noc(N)c1C(=O)Nc1ccc(F)c(Cl)c1 | 8% | 81% | 2.3µM* | -7% | -4%
COC(=O)C(C(=O)OC)c1ccccc1NS(=O)(=O)c1c(C)cc(C)cc1C | . | . | . | . | -6%
COc1cc(C(=O)NCCC(=O)NC2CCC(C)CC2)cc(OC)c1OC (stereo not given) | -4% | 10% | -16% | 6% | 17%
O=C(CCc1nnc2n(Cc3ccc(Cl)cc3)c(=O)c3ccccc3n12)NCCN1CCCC1 | 4% | ? | ? | 3% | -1%
COc1ccc(-c2nc3scc(CCNS(=O)(=O)c4ccc5c(c4)OCCO5)n3n2)cc1 | 2% | . | . | . | .
O=C(Cc1csc(-c2ccc(Cl)cc2)n1)Nc1cccc(S(=O)(=O)NC2=NCCC2)c1 | 0% | -11% | ? | . | 2%
O=S(=O)(NC(=NCc1ccccc1)c1ccccc1)c1ccc(Br)cc1 | 5% | -16% | 4% | 3% | 12%
CC(=O)OCCCNc1cc(Sc2ccc(C)cc2)c2nonc2c1[N+](=O)[O-] | 8.9µM* | 413% | ? | 2% | -19%
Cc1ccc(-c2nnc(Nc3ccc(C(N)=O)cc3)c3ccccc23)cc1S(N)(=O)=O | 16% | . | . | . | .
Cc1ccccc1CC1(CO)CCCN(C(=O)c2ccccc2Cl)C1 (stereo not given) | 6%[57.1 µM] | 9.3µM* | -3% | -4% | -3%
Cc1nn2c(COc3ccc(NC(=O)C(C)C)cc3)nnc2c2ccccc12 | 2% | 37% | ? | . | -1%
NC(=O)c1c(NC(=O)CN2CCOCC2)sc2c1CCC2 | 35µM* | 13% | 13% | -11% | 15%
CCCSc1nc2sc3c(c2c(=O)n1-c1ccccc1)CCC(C)C3 (stereo not given) | 1% | . | . | . | .
CCOc1c(OC(C)=O)ccc(/C=C/c2ccc3cccc(OC)c3n2)c1[N+](=O)[O-] | -22% | -3% | 4.7µM* | 6% | -29%
COc1ccc(S(=O)(=O)N[C@@H](CSCc2ccccc2)C(=O)O)cc1 | 40µM* | -9% | -3% | 7% | 3%
CCN(CC)S(=O)(=O)c1cccc(C(=O)N/N=C/c2ccc([N+](=O)[O-])o2)c1 | ? | 4.1µM* | ? | . | 9%
CCOc1cc(C(=O)NC(C)CCc2ccccc2)cc(OCC)c1OCC (stereo not given) | -7% | ? | 0% | 12% | 14%
CCC(C)NC(=O)c1cn(CC)c2cc(N3CCN(C(=O)c4ccco4)CC3)c(F)cc2c1=O (stereo not given) | ? | 4.1µM* | 5.9µM* | -5% | 3%
Cc1ccccc1C(=O)NC(=S)NCc1ccccc1 | 22µM* | -4% | -13% | 20% | 17%
SMILES | Sm TGR inh | Pf growth 96h | Pf growth 48h | NS1 inh | AMA1 RON2 block
Cc1cccc(-c2nc(CS(=O)CC(=O)NCc3cccs3)c(C)o2)c1 (stereo not given) | -23% | ? | . | -2% | 6%
Cc1ccc(C(=O)c2cc(C)sc2NC(=O)CN2CCN(C(=O)c3ccco3)CC2)cc1 | 0% | 7% | 1.3µM* | -4% | -24%
O=C(/C=C/c1cccs1)Nc1cccnc1 | 4% | 4.7µM* | 216% | -13% | -2%
COc1ccc(-c2noc(-c3ccccc3F)n2)cc1 | 12% | 9.3µM* | . | -55% | 33%
O=[N+]([O-])c1cccc(/C=N/Nc2nc(NCc3ccccc3)nc(N3CCOCC3)n2)c1 | -14% | ? | ? | 17% | -1%
O=c1cc2oc3cc(O)c(O)cc3c(-c3ccccc3O)c-2cc1O | 8.9µM* | 3.7µM* | 4.1µM* | 1% | 1.1µM*
O=C(c1ccco1)N1CCN(C(=O)c2cc(-c3ccccn3)nc3ccc(Cl)cc23)CC1 | 7.9µM* | 11% | ? | -3% | 9%
COC(=O)C1(CC2CC(c3cccc(Br)c3)=NO2)CCN(C(=O)OC(C)(C)C)CC1 (stereo not given) | -10% | 0% | ? | -66% | -1%
CO/N=C(/C(=O)N[C@@H]1C(=O)N2C(C(=O)O)=C(C[n+]3ccc(N)n3CCO)CS[C@H]12)c1csc(N)n1 | . | 11µM* | -6% | . | .
COc1cccc(C(=O)Nc2nc(C)cs2)c1 | 6% | 85% | 122% | -16% | -8%
O=C(Nc1nccs1)c1cc2sccc2n1Cc1ccc(F)cc1 | 0% | -9%[5.75 µM] | 13µM* | 6% | 19%
Cc1nn(CC(=O)Nc2ccc3c(c2)nc2n3CCN(C3CCCCC3)C2)c(=O)c2ccccc12 | 18µM* | ? | ? | 8% | 7%
S=c1nc2ccccc2c2nc(-c3ccccc3)[nH]n12 | 2% | 46% | 4.7µM* | -31% | 98%
C/C(=N\NC(=O)c1ccc(Br)cc1)c1ccccc1 | -29% | -14% | 156% | -4% | 56%
CC(=O)NC1C(=O)N(CCN2CCOCC2)c2ccc(Cl)cc21 (stereo not given) | -22% | ? | ? | 0% | ?
COc1cc(CN2CC(=O)N(c3ccccc3Cl)C2=S)cc(OC)c1OC | -2% | -4% | 5.9µM* | 2% | -11%
COCC(C)NC(=O)CCS(=O)(=O)c1nc(-c2ccc(OC)cc2)cc(C(F)(F)F)n1 (stereo not given) | ? | 9.3µM* | -19% | -4% | 4%
CC(NC(=O)Nc1ccc(F)cc1F)c1ccc2c(c1)OCO2 (stereo not given) | 0% | ? | ? | 14% | 4%
O=c1[nH]c(=S)n(-c2ccc(Cl)cc2)c(O)c1C=Nc1ccc(N2CCOCC2)cc1 | 3% | ? | 3% | 8% | 56%
COc1cc(C)c2c(c1C=O)Oc1c(c(C)c(O)c3c1C(O)OC3=O)OC2=O (stereo not given) | 20µM* | ? | ? | -1% | ?
CCOc1ccc(NC(=O)c2c(NCc3cccs3)sc3c2CCCCC3)cc1 | 7.9µM* | . | . | . | .
COc1ccc(-n2c(-c3ccc(Cl)cc3)c[n+]3c2CCCCC3)cc1 | -1% | 0.47µM* | 1µM* | -3% | 10%
CCC(C)(C)NC(=O)C(c1cccn1C)N(Cc1ccccc1)C(=O)Cn1nnc2ccccc21 (stereo not given) | -8% | -23% | -5% | 0% | 8%
CC(=O)c1ccc(NC(=O)CCCC(=O)c2ccccc2)cc1 | 6% | 5% | -17% | -1% | -15%

Compound activity (PubChem)
